RECQ1 inh = blocks DNA unwinding by human RECQ1; Potency, µM (series often up to 57.3 µM), without a hit: top-dose activity, negative = inhibition, actives largely listed as inhibitors; 0.54% of 240,000 active; AID 2549; RECQ1 DNA unwinding, red fluorescence kinetic read;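 also: potency is read from the fitted curve at half-maximal effect; plate controls were vehicle for no effect and no enzyme for full effect; nearly all actives have a fitted effect of over 30% in size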
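RECQ1T1 50 nM; forked duplex (20 bp + 30-nt ss tails) 200 nM, ATP 2 mM final; pH 8.0, 2 mM MgCl2, 2.5 ug/ml poly(dI-dC); 15 min compound preincubation; discontinuous kinetic read over 2 h at RT.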
FEN1 inh-1 = human FEN1 inhibition. AID 588795. P39748. Recombinant FEN1 flap cleavage, fluorescence, 15 min. Potency, µM (series often up to 114 µM), for the others: at the top dose activity change, negative = inhibition, hits mostly inhibitors. 0.35% of 390,000 active; also: potency is read from the fitted curve at half-maximal effect; % is scaled to controls: 0 for no effect and ±100 for the full control effect; nearly all actives have a fitted effect of over 65% in size
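Compounds are tested as a concentration series against 10 nM FEN1; after a 15 min room-temperature preincubation, 50 nM substrate starts cleavage, with plate reads at 0 and 15 min. Normalized responses are fitted by a Hill equation.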
APEX1 inh = APE1 (human) endonuclease inhibition; recombinant APE1, TAMRA/BHQ-2 abasic DNA cleavage fluorescence; AID 2517; P27695; 0.35% of 350,000 active; Potency, µM (highest dose often 65.8 µM), inactives show at the highest dose activity change, negative = inhibition, most hits filed as inhibitors;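 also: potency is read from the fitted curve at half-maximal effect; plate controls were vehicle for no effect and reference inhibitor for full effect; nearly all actives have a fitted effect of over 55% in size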
Target sequence (P27695 whole entry, looked up): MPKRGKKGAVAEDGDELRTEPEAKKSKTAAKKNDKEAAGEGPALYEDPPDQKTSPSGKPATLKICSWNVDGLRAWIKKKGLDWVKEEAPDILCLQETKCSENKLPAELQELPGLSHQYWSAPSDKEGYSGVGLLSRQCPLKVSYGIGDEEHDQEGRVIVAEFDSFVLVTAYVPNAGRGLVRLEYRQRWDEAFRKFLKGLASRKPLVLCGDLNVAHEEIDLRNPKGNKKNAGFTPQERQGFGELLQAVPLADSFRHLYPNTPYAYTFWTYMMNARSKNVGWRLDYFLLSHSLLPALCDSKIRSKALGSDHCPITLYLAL
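Endonuclease cleavage of a quenched abasic-site DNA duplex (50 nM) by APE1 (0.75 nM) was tracked by TAMRA dequenching. Compounds were preincubated with enzyme 15 min at room temperature; data normalized to buffer-only and DMSO wells plus NSC13755 control.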
BLM helicase inh = Bloom syndrome helicase (human) inhibition. Potency, µM (highest dose often 56.1 µM), without a hit: at the highest dose activity change, negative = inhibition, most hits filed as inhibitors. P54132. 0.2% of 350,000 active. recombinant BLM DNA unwinding, fluorescence dequenching. AID 2528;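 also: potency is read from the fitted curve at half-maximal effect; plate controls were vehicle for no effect and no enzyme for full effect; nearly all actives have a fitted effect of over 35% in size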
KAT2A inh = blocks human GCN5L2 histone acetyltransferase | AID 504327 | Potency, µM (titrated, usually from 58.9 µM), without a hit: at the highest dose activity change, negative = inhibition, usual class: inhibitors | GCN5L2 HAT assay, ThioGlo1 CoA-SH fluorescence | 0.21% of 390,000 active | Q92830; also: potency is read from the fitted curve at half-maximal effect; % is scaled to controls: 0 for no effect and ±100 for the full control effect
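GCN5L2 (20nM final) in 50mM HEPES, 0.1mM EDTA pH 7.5, 0.01% Tween-20 was preincubated 15 min at room temperature with compound, then given ThioGlo1 (50uM), H3(1-25) peptide (75uM) and acetyl-CoA (70uM); CoA-thiol fluorescence (Ex340/Em540) was read at 0 and 20 min.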
PI5P4Ka inh = inhibitors of human PI5P4K alpha; P48426; PI5P4Kalpha enzyme, ADP-Glo luminescence, 60 min; hits give low values; max response, %; 1.2% of 330,000 active; AID 652105; active = max response of -50% or lower; inconclusive = between -30% and -50%; inactive = -30% or higher; also: value at the top dose of about 77 µM; % is scaled to controls: 0 for no effect and ±100 for the full control effect
Target sequence (P48426 whole entry, looked up): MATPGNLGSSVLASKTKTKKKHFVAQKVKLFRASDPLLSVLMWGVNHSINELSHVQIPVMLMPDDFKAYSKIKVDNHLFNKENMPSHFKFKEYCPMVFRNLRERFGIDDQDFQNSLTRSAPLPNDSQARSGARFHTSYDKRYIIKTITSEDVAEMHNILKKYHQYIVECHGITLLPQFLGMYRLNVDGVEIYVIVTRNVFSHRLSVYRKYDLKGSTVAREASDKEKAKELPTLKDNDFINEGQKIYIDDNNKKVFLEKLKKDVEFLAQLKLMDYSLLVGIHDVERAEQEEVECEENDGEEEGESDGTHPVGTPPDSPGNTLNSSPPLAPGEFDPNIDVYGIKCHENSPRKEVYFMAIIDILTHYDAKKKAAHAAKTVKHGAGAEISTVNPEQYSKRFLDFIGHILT
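Luminescence from ADP-Glo served as readout of PI5P4Kalpha activity in a qHTS format. Reaction: enzyme, substrate, compound, ATP at 5 microM final, 60 min at RT.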
FEN1 inh-2 = confirmation of human FEN1 inhibitors | 79% of 880 active | AID 720498 | shares compounds with FEN1 inh-1 | FEN1 flap cleavage, TAMRA/BHQ2 fluorogenic DNA substrate | Potency, µM, actives largely listed as inhibitors; also: potency is read from the fitted curve at half-maximal effect; nearly all actives have a fitted effect of over 60% in size
ADP-Glo interf = ADP-Glo luciferase interference, PI5P4K counter-screen; Potency, µM (titrated, usually from 76.9 µM), for inactives: top-dose activity change, negative = inhibition, most hits filed as inhibitors; 1,100 tested, under 10 active; ADP-Glo detection counter-screen, luciferase luminescence, no enzyme; shares compounds with PI5P4Ka inh
An asterisk follows results filed as active; i = inactive; ? = inconclusive; . = no result given; [ ] = another dose, or the depositor's remark. Only some compounds are listed: those with a hit (about 1.5% of all), similar ones and a draw of the others. Unless noted, calls follow the shape of the dose curve; as a rule, active = well fitted curve in the direction sought with a large enough effect; inconclusive = small, poorly fitted or top-dose-only effect, or another doubt; inactive = no such curve, though single readings can be large; an effect the other way counts as inactive or inconclusive.

SMILES	RECQ1 inh	FEN1 inh-1	APEX1 inh	BLM helicase inh	KAT2A inh	PI5P4Ka inh	ADP-Glo interf	others
O=C(Cc1cccs1)NCCc1csc(-c2ccccc2)n1	-8%	-3%	-6%	-10%	-14%	-60*	1%
O=c1cc(-c2ccccc2)[nH]n1-c1nc2ccccc2[nH]1	-6%	7%	-2%	-17%	-16%	-76*	2%
CCCNc1ccc(S(=O)(=O)N(CC)CC)cn1	-11%	-1%	23%	4%	-1%	-4	.
COC(=O)c1c(NC(C)=O)sc(C(=O)Nc2ccccc2)c1C	-5%	9%	-7%	0%	0%	?	2%
CCCCc1c(Cc2ccccc2)ncn1CCc1ccccc1OC	.	.	.	.	.	-67*	2%
Cc1cc2ccccc2nc1SCC(=O)NC1CCCC1	i	-5%	-6%	-5%	-7%	-65*	6%
CCOC(=O)Nc1ccc2c(CNC(C)c3ccccc3OC)cc(=O)oc2c1 (stereo not drawn)	.	9%	34%	-4%	-6%	-90*	-6%
O=C1CCC(C(=O)Nc2ccc([N+](=O)[O-])cc2)N1 (stereo not drawn)	.	4%	17%	.	-11%	-54*	-5%
Cc1ccc2nc(Cl)c3cc(C(=O)NCCCN4CCCC4)sc3c2c1	14%	22µM*	-8%	65%	-1%	2	.	FEN1 inh-2=48*
COc1cccc(NS(=O)(=O)c2ccc3c(c2)C2C=CCC2C(c2ccc(C(=O)O)cc2)N3)c1 (stereo not drawn)	-9%	35µM*	-5%	-22%	?	-66*	-8%	FEN1 inh-2=30*
COc1cc(NS(=O)(=O)c2ccc(NC(=S)NC(=O)c3sc4cc(F)ccc4c3Cl)cc2)nc(OC)n1	-7%	?	0%	4%	5%	?	.	FEN1 inh-2=?
c1ccc(-c2cc3nc(NCC4CC4)nc(NCC4CCCCC4)c3s2)cc1	.	.	.	.	.	.	5%
C/C=C(/CC[C@@H](C)[C@H]1CC[C@H]2C3=CC[C@H]4[C@H](C)[C@@H](O)CC[C@]4(C)[C@H]3CC[C@]12C)C(C)C	.	.	4%	.	.	.	.
CCOC(=O)C1=C(COC(=O)c2ccc([N+](=O)[O-])s2)NC(=O)NC1C (stereo not drawn)	.	?	?	.	-10%	-3	.	FEN1 inh-2=4.3*
COc1ccc(S(=O)(=O)Nc2cccc3ccccc23)cc1	.	-3%	.	.	.	.	.
CCCn1c(SCC(=O)N2c3ccccc3Sc3ccccc32)nc2c1c(=O)n(C)c(=O)n2C	0%	9%	0%	0%	1%	-3	-9%
O=S(=O)(NCCc1cn(S(=O)(=O)c2ccccc2)c2ccccc12)c1ccccc1	.	-12%	.	.	.	.	.
CC(C)CCN1C(=O)c2ccc(C(=O)Nc3cc(C(=O)O)cc(C(=O)O)c3)cc2C1=O	.	5%	48%	1%	-3%	-6	.
O=C(O)c1cc2c(N3CCC(Cc4ccccc4)CC3)ncnc2s1	-2%	-6%	-2%	-1%	-23%	.	3%
Cc1nc(NCC(=O)c2c[nH]c3ccccc23)sc1C	.	-14%	.	.	.	.	.
O=C1NN(c2ccccc2)C(=O)/C1=C\c1ccccc1	.	-19%	39%	-3%	-11%	-1	.
CCCCCCCCCCCCCC/C(C(=O)O)=C(\C)C(=O)O	i	.	-2%	4%	-4%	.	.
Cc1[nH]c2ccccc2c1/C=C/c1cc[n+](C)cc1	-17%	?	3%	9%	-17%	-2	.	FEN1 inh-2=?
COc1ccccc1CNc1nc(NCc2ccc3occc3c2)c2sccc2n1	.	.	.	.	.	.	1%
COc1ccccc1Nc1ccc2c(O)cc(S(=O)(=O)O)cc2c1	.	22µM*	.	.	.	-102*	2%	FEN1 inh-2=67*
SMILES	RECQ1 inh	FEN1 inh-1	APEX1 inh	BLM helicase inh	KAT2A inh	PI5P4Ka inh	ADP-Glo interf	others
COc1ccccc1CNc1nc(Nc2cccc(-c3cnco3)c2)c2sccc2n1	.	.	.	.	.	.	-3%
COc1cccc(OC)c1C1=Nn2c(nnc2-c2ccccc2C)SC1	i	.	-1%	5%	.	.	.
O=C(Nc1ccccc1)Nc1ccc(Nc2ccccc2)cc1	.	1%	.	.	.	-2	.
C[C@@H](NC(=O)c1nc[nH]c1C(=O)N[C@@H](Cc1ccccc1)C(=O)OCc1ccccc1)c1ccccc1	-26%	?	-2%	-15%	-5%	-2	.
COc1cc(C)c(NC(C)C(=O)c2c(C)[nH]c3ccccc23)cc1OC (stereo not drawn)	.	0%	.	.	.	.	.
COC(=O)CNC(=O)C1Cc2ccccc2CN1S(=O)(=O)c1cccs1 (stereo not drawn)	-3%	-5%	0%	-5%	-1%	-5	-4%
CN(C)C(CNC(=O)c1cc(-c2ccco2)nc2ccccc12)c1ccccc1 (stereo not drawn)	.	?	-3%	.	?	-54*	-1%	FEN1 inh-2=?
Nc1c(C(=O)O)ccc2c1C(=O)c1ccccc1C2=O	?	50µM*	?	-15%	-13%	-69*	.	FEN1 inh-2=34*
CCc1cc2c(=O)c(-c3nc4ccccc4n3C)c(COCC(=O)O)oc2cc1O	-2%	6%	4%	3%	-9%	.	.
O=C(c1ccco1)N1CCN(c2ncnc3c2[nH]c2ccc(Br)cc23)CC1	-16%	?	-3%	-7%	-9%	-50*	10%
Nc1ccccc1Oc1ccccc1	-15%	.	3%	-2%	1%	.	.
O=S(=O)(O)c1cc(O)c2cc(Nc3ccccc3)ccc2c1	.	50µM*	.	.	.	-69*	-6%	FEN1 inh-2=85*
NS(=O)(=O)c1cc(C(=O)NC2CCSc3ccccc32)ccc1Cl (stereo not drawn)	.	2.8µM*	0.12µM*	8.9µM*	?	-84*	7%	FEN1 inh-2=3.8*
Cc1csc(NC(=O)CSc2nc3sc(C)c(C)c3c(=O)[nH]2)n1	-2%	-11%	22%	-5%	-11%	-57*	-1%
O=C(C=Cc1ccco1)c1ccco1	.	-13%	.	.	.	-10	.
CCN(CC)CCn1c2ccccc2c2cnc(N)c(C#N)c21	i	?	-12%	181%	-2%	1	.	FEN1 inh-2=21*

Screening data: PubChem BioAssay, National Center for Advancing Translational Sciences (NCATS)
